D1 ag: human D1 receptor agonism; P21728; HEK293 T-REx D1 cells, calcium flux, agonist mode; activation, % at 2 µM; 360,000 compounds, 1% hits; AID 504660; also: 0% is about no effect
Target sequence (P21728 whole entry, looked up): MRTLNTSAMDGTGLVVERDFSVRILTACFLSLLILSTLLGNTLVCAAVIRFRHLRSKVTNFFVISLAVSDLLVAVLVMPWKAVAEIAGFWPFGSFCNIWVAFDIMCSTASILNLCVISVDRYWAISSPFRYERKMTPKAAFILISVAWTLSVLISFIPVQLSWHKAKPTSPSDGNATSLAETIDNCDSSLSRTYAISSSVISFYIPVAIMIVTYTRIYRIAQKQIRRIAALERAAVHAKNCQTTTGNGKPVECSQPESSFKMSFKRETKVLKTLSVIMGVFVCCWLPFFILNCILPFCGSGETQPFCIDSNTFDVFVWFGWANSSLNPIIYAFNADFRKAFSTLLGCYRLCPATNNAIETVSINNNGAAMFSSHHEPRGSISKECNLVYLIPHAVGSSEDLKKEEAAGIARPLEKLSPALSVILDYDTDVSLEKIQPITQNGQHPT
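Agonism was scored from calcium flux recorded over 180 s (1 read/s) after pintool compound addition, following a 10-cycle baseline. Cells were inducible force-coupled HEK293 TREx D1, plated overnight at 30 C and loaded with no-wash calcium dye.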
TRHR ag: TRH receptor (human) agonism | P34981 | TRHR cells, calcium flux fluo-8, FDSS agonist mode | activation, % at 2 µM | 360,000 compounds, 0.18% hits | AID 493084; also: 0% is about no effect
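Fluo-8-loaded TRHR cells; 10 s baseline, compound added, kinetic Ca2+ fluorescence read 1/s, agonist mode.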
D1 PAM: human D1 dopamine receptor positive modulation; P21728; HEK293 TREx D1 cells, calcium flux, dopamine EC20 potentiation; potentiation, % at 10 µM; 360,000 compounds, 0.036% hits; AID 504651; in the data active = potentiation above about 30%; also: 0% is about no effect
D1 antag: human D1 dopamine receptor antagonism. HEK293 TREx D1 cells, calcium flux, dopamine EC80; hits give low values. activity change, negative = inhibition, % at 10 µM. 360,000 compounds, 3.2% hits. AID 504652; in the data active = activity change below about -30%; also: % is scaled to controls: 0 for no effect and ±100 for the full control effect
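Cells carrying a force-coupled, tetracycline-inducible human D1 receptor report calcium flux. Each well gets a 10 s baseline, compound with 180 s monitoring, then an EC80 dopamine stimulus with a second 180 s kinetic read.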
TRHR enhancer: allosterically enhances the human TRH receptor; TRHR cells, fluo-8 calcium fluorescence, EC20 TRH enhancement; enhancement, % at 2 µM; 360,000 compounds, 0.66% hits; AID 493056; in the data active = enhancement above about 30%; also: 0% is about no effect
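TRHR-expressing cells loaded with fluo-8 calcium dye were read kinetically (ex 480/em 530) during compound addition, then stimulated with an EC20 of TRH (10 nM final). Enhancement of the Gq-mediated intracellular calcium response was scored.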
The depositor's hits bear a star; / = not tested or not shown. In the library only some 4.7% were active in any assay of this set; here they are far more common. Rule as the data show it, unless noted: active = activation above about 30%; inactive = the rest.

SMILES	D1 ag	TRHR ag	D1 PAM	D1 antag	TRHR enhancer
CCOC(=O)/C(C(=Nc1ccccc1)Nc1ccccc1)=C(\C)O	2.8	-0.5	-4.8	-6.1	-3.5
CC(=O)Nc1ccc(S(=O)(=O)N2CCOCC2)cc1	4.9	0.8	-6.2	1.0	-4.6
Cc1ccc(NC(=S)NC2CCSc3ccccc32)cc1C (stereo not given)	0.1	0.5	-11.1	-17.4	-6.5
CC(=O)c1cc(C(=O)N2CCCC(C(=O)c3ccc(Cl)cc3)C2)cs1 (stereo not given)	5.2	0.3	1.9	-33.2*	-2.6
COc1ccc(OC)c(CNC(=O)C2CCN(S(=O)(=O)c3ccc4[nH]c(=O)oc4c3)CC2)c1	0.2	0.2	-4.0	-22.6	-4.0
Cn1c(-c2c(N)n(-c3ccccc3)c3nc4ccccc4nc23)nc2ccccc21	50.5*	17.0	-0.7	14.0	1.8
CC(=O)N1c2ccc(S(=O)(=O)N3CCC(C(=O)N4CCN(c5cc(Cl)ccc5C)CC4)CC3)cc2CC1C (stereo not given)	8.0	0.6	-2.3	-32.9*	-1.5
CCOc1ccccc1OCC(=O)Nc1cc(S(=O)(=O)N2CCCCC2)ccc1N1CCN(CC)CC1	3.0	0.0	-7.7	-36.3*	13.5
CCOc1ccc(CN2CCN(Cc3cc4ccccc4[nH]3)CC2CCO)cc1 (stereo not given)	41.0*	23.8	6.0	-30.2*	-7.3
CCc1ccc(OCC(=O)NCCN(C)C)c(Br)c1	0.9	-0.5	0.9	-33.6*	9.2
COc1ccc(OC)c(S(=O)(=O)N2CCC(C(=O)N3CCN(Cc4ccccc4)CC3)CC2)c1	5.5	-0.3	-3.6	-3.1	3.2
Cc1ccc(N2C(=O)CSC23C(=O)N(CC(=O)NC2CCCCC2)c2ccccc23)cc1C (stereo not given)	-1.0	-0.7	-1.7	1.4	3.7
CCCC(CCC)=NNc1ccc(S(=O)(=O)Nc2ccccc2OC)cc1[N+](=O)[O-]	2.0	0.0	-1.5	-5.9	13.7
CCOC(=O)CC(NC(=O)Cn1nnc(-c2ccc(C(F)(F)F)cc2)n1)c1ccc(OC)cc1 (stereo not given)	16.8	-1.4	1.6	-16.0	-11.2
Cc1cccc(C(=O)N2CCN(c3ccc([N+](=O)[O-])c(NCc4ccco4)c3)CC2)c1	3.2	0.2	-9.8	-66.6*	11.7
CC(C)(C)c1ccc(C(=O)CS(=O)(=O)c2ccccc2)cc1	5.6	0.7	-6.0	-38.1*	-1.3
CCN(CC)S(=O)(=O)c1nnc(NC(=O)c2ccc(C(C)C)cc2)s1	0.2	0.5	-1.1	1.2	-2.3
Cc1ccc(O)c(-c2[nH]ncc2C(=O)c2ccc(Cl)cc2)c1	11.5	1.0	-7.6	-33.6*	7.5
CC(Oc1ccc(Cl)cc1Cl)C(=O)NCCN1CCOCC1 (stereo not given)	3.9	-0.7	-7.7	15.8	-0.3
CCCCc1n[nH]c2c1/C(=N/O)CC(C)(C)C2	1.4	0.2	-8.2	-7.9	-0.3
C/C(=C\C(=O)c1ccc(Br)cc1)NCc1ccccc1	0.6	0.5	-3.9	-14.8	7.3
Cc1ncc(CN2CCN(Cc3ccccc3)C(CCO)C2)s1 (stereo not given)	0.4	-0.7	5.2	-5.6	21.8
CC(C1CC2CCC1C2)n1c(COc2ccccc2F)nnc1SCC(N)=O (stereo not given)	89.1*	-0.1	27.1	6.6	8.8
COc1cc2c(cc1OC)-c1n[nH]c(=S)n1C(C)(C)C2	-0.4	-0.5	-11.7	-59.2*	0.0
Cc1ccc(NC(=O)COC(=O)Cn2cnc3ccccc32)cc1S(=O)(=O)N(C)C	-1.0	0.1	-2.6	-84.9*	16.5
SMILES	D1 ag	TRHR ag	D1 PAM	D1 antag	TRHR enhancer
CCOc1ccc(NC(=O)Cn2nc(-c3ccncc3)ccc2=O)cc1	0.0	0.2	-1.9	3.6	1.6
Cc1ccc(NC(=O)CSCC(=O)NC2(C)CCS(=O)(=O)C2)cc1 (stereo not given)	4.0	-0.3	/	-40.1*	5.2
Cc1ccc(C)c(N2CCN(C(=O)Cn3cnc4nc5c(cc4c3=O)CCCC5)CC2)c1	8.3	0.0	-0.4	0.2	-0.4
O=C(NNC(=S)NCCc1ccccc1)c1ccc(Br)s1	5.5	0.3	-5.9	-29.7	0.7
CCOC(=O)c1nnn2c1nc(N1CCCCC1)c1ccccc12	-1.1	0.1	6.5	-42.2*	-5.9
O=C(OCc1ccc(Br)cc1)c1cccnc1Cl	2.9	-0.1	0.8	-12.0	5.8
COc1ccc(C(=O)NCC2COc3ccccc3O2)cc1S(=O)(=O)N1CCOCC1 (stereo not given)	-0.1	-0.7	-4.5	-34.2*	-2.7
N#C/C(=C(/O)c1ccc([N+](=O)[O-])s1)c1nc2ccccc2[nH]1	28.8	4.0	-2.7	-7.7	-5.4
CCN(CC)S(=O)(=O)c1cccc(NC2=NCCCCC2)c1	1.5	0.0	-3.7	-36.2*	9.1
Cc1ccnc(NC(=O)c2ccc(S(=O)(=O)N3CCCC3)cc2)c1	1.2	-0.1	-3.1	1.3	-1.3
CSc1ccc(/C=N/NC(=O)CN2CCN(Cc3ccc(Cl)cc3)CC2)cc1	38.4*	-1.5	-5.6	-12.8	5.1
CN(C)CCCN(C(=O)c1ccc(S(=O)(=O)N(C)Cc2ccccc2)cc1)c1nc2cc3c(cc2s1)OCO3	19.6	0.5	-2.7	-55.3*	-8.9
CCN(CC(=O)NCc1ccc(Cl)cc1)C(=O)c1ccc(C#N)cc1	1.3	-0.4	2.3	4.6	-4.9
Cc1cccc(NC(=O)C2CCN(S(=O)(=O)c3ccc4c(c3)CCCN4C(=O)C3CCC3)CC2)c1	1.6	-0.8	-5.8	13.3	-8.3
Cc1ncc([N+](=O)[O-])n1CCOC(=O)NC(Nc1ccc(F)cc1)C(Cl)(Cl)Cl (stereo not given)	3.8	-0.4	6.3	1.6	-6.3
O=C(c1cccs1)c1cn(CCOc2ccc(F)cc2)c2ccccc12	34.6*	-0.3	-5.3	29.4	4.1
O=S(=O)(c1ccc(F)cc1)N1CCN(C(=S)NC2CC2)CC1	9.2	0.2	/	-1.6	5.7
COc1ccc(Nc2cc(C(=O)NCCCN3CCOCC3)c3ccccc3n2)cc1	1.6	1.1	-3.8	-9.6	0.9
Cc1cc2nc(-c3ccc(NC(=O)C(C)C)cc3)oc2cc1C	1.3	0.3	-2.4	-32.8*	-2.5
CN1CCN(C(c2ccccc2)c2sc3nc(-c4ccco4)nn3c2O)CC1 (stereo not given)	-2.2	0.2	-1.1	/	-2.5
CCCCC(=O)Nc1ccccc1C(=O)OCc1cc(=O)n2nc(C3CCCCC3)sc2n1	-1.4	-0.3	0.1	-2.9	-3.4
Cc1ccc(/C=C2\SC(=S)N(NS(=O)(=O)c3ccc(C)cc3)C2=O)cc1	-2.8	-0.6	-7.0	1.9	-4.0
